This note sets out measurements from PubChem BioAssay AID463173 (ICCB-Longwood Screening Facility, Harvard Medical School, 2010).

Hit rate of the full screen: of about 52,000 compounds, about 1,700 (3.3%) were called active. The entries come from a sample that favours actives as a whole. Values without a mark were called inactive. No stated cut-off is given here; in the data, active means survival mostly below about 52% (no sharp cut-off); inactive means mostly above about 56%.

This assay concerns Wild type. Put plainly: S. aureus survival, RN4220 and DeltatarO strains – OD600, teichoic acid synthesis inhibitors, primary screen (AID 463173). To be noted: S. aureus RN4220 wild type/DeltatarO growth, OD600, 18 h, stronger effect = lower value, concentration not given here.
Turning to `Cc1cccc(-n2c(/C=C/c3c(C)[nH]c4ccccc34)nc3ccccc3c2=O)c1`, the survival is 108%.
On to `COc1ccc(NC(=O)CCc2nc(C3=CCN(Cc4cccc(Cl)c4)CC3)no2)cc1OC`, for which the survival was 76%.
As to `COc1ccc(CN2C(=O)CC(=O)NC2=S)cc1`, the survival is 107%.
Then `Cc1ccc(Cl)cc1NC(=O)N(Cc1ccc2c(c1)OCO2)C1CCN(Cc2ccccc2)CC1`, with 14% (active).
The figure for `CCCCCn1c(=O)c(C(=O)Nc2ccccc2S(N)(=O)=O)c(O)c2ccccc21` is 0% (active); for `Cc1oc(-c2ccc(Cl)cc2)nc1CN1C(=O)CN=C(c2ccccc2)c2ccccc21` it is 80%.
The figure for `Cc1c(C(c2ccc(Br)cc2)c2c(O)c3ccccc3oc2=O)c(=O)n(-c2ccccc2)n1C` (centres undefined) is 69%; for `CCOC(=O)c1ccc(NC(=O)CSc2nc3c(cc2C#N)N2CCC3CC2)cc1` it is 84%; for `O=C(Nc1ccccc1)N(Cc1ccc2c(c1)OCO2)C1CCN(Cc2ccccc2)CC1` it is 78%.
For `CCOC(=O)c1ccc(NC(=O)c2sc3nc4c(cc3c2N)N2CCC4CC2)cc1`, the survival is 84%.
Take `Cc1cccc(NC(=O)Cn2cc(C(=O)c3ccccc3)c3ccccc32)c1C`: the survival is 71%.
Regarding `CCOc1nc(NCc2ccco2)nc(N2CC3CC(C2)c2cccc(=O)n2C3)n1` (centres undefined), the survival is 104%.
Then `CCOc1ccc(CC2(CCc3ccncc3)C(=O)NC(=O)NC2=O)cc1`, with 96%.
Regarding `N#Cc1cc2c(nc1SCC(=O)Nc1ccc(Cl)c(C(F)(F)F)c1)C1CCN2CC1`, the survival is 2% (active).
For `O=C1NC(=O)N(Cc2ccco2)C(=O)/C1=C\c1ccco1`, the survival was 111%.
`O=C(Nc1ccc(Cl)cc1C(=O)c1ccccc1)c1ccccc1Br`: the survival was 5% (active).
With `COc1ccccc1NC(=O)N(Cc1ccc2c(c1)OCO2)C1CCN(Cc2ccccc2)CC1`, the survival is 78%.
For the molecule `CC(=O)N1CC(=O)Nc2ccc(F)cc2C1c1ccccc1` (centres undefined), the survival is 82%.
Regarding `Cc1cccc(-n2nc(C)c3c2NC(=O)CSC3c2ccccc2Cl)c1` (centres undefined), the survival was 64%.
Then `Cc1ccc(OCC(=O)Nc2ccc(Cl)cc2C(=O)c2ccccc2)cc1C`, with 75%.
Then `Cn1c(=O)n(C)c2cc(CNCCc3ccc(F)cc3)ccc21`, with 86%; and `N#Cc1cc2c(nc1SCC(=O)Nc1cccc(C(F)(F)F)c1)C1CCN2CC1`, with 0% (active).
As to `N#Cc1cc2c(nc1SCC(=O)Nc1ccc(C(F)(F)F)cc1)C1CCN2CC1`, the survival is 0% (active).
With `CCCC1(CCC)C(=O)NC(=Nc2ccccc2)NC1=O`, the survival was 107%.
As for `CCCOc1ccc(CCN)cc1Cl`, the survival was 107%.
The figure for `O=S1(=O)N(Cc2ccccc2Cl)CCCN1Cc1ccccc1Cl` is -4% (active); for `COc1cc(OC)cc(C(=O)Nc2ccc(Cl)cc2C(=O)c2ccccc2Cl)c1` it is 139%; for `CC(C)(C)c1ccc(C(=O)Nc2ccc(Cl)cc2C(=O)c2ccccc2)cc1` it is 3% (active).
In the case of `Cn1cc(C=C(C#N)C#N)c2ccccc21`, the survival is 114%.
The figure for `Nc1c(C(=O)Nc2ccc(Cl)cc2)sc2nc3c(cc12)N1CCC3CC1` is 95%; for `Cc1ccc(NC(=O)N(Cc2ccc3c(c2)OCO3)C2CCN(Cc3ccccc3)CC2)cc1Cl` it is 133%.
For the molecule `Cc1ccc(NC(=O)N(Cc2ccc3c(c2)OCO3)C2CCN(Cc3ccccc3)CC2)cc1F`, the survival is 76%.
For `CN1CCc2c(C#N)c(Cl)nc(NCc3ccccc3)c2C1`, the survival was 103%.
Regarding `CC(=O)c1ccc(NC(=O)c2sc3nc4c(cc3c2N)N2CCC4CC2)cc1`, the survival is 95%.
